# Data published in PubChem BioAssay (Tox21).
# “And” between values parts separate entries of the source, which are not always exact repeats. Identical values can stand only once. Inconclusive results are not listed. Where a call stands in place of a potency, no number is given. More than one record can exist for a structure, and the calls need not agree. The source made the active and inactive calls. Unless noted, the call rests on the fitted dose curve.
# What was measured:
# [1] = Nuclear factor erythroid 2-related factor 2/antioxidant responsive element (Nrf2/ARE) small molecule agonists: qHTS cell viability counter screen in human keratinocytes (AID 1919968; active means well fitted curve in the direction sought with a large enough effect in the repeat runs; an effect the other way counts as inactive or inconclusive; further: nearly all actives have a fitted effect of over 55% in size; further: potency means the concentration at half of the fitted maximal effect)
# In short: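 Stably transfected HaCaT (KeratinoSens), 1,500/well. Test agents in DMSO were applied for 23 h, 37 C/5% CO2. CellTiter-Fluor was incubated 1 h before the fluorescence read.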
# [2] = Nuclear factor erythroid 2-related factor 2/antioxidant responsive element (Nrf2/ARE) small molecule agonists: luciferase reporter gene qHTS assay in human keratinocytes (AID 1919969); further: nearly all actives have a fitted effect of over 35% in size; further: potency means the concentration at half of the fitted maximal effect
# [3] = target: Gonadotropin-releasing hormone receptor (Homo sapiens) (UniProt P30968); experiment: Human gonadotropin-releasing hormone receptor (GnRHR) small molecule agonists, calcium flux assay in GnRHR-HEK293 cells (AID 1920063); further: nearly all actives have a fitted effect of over 35% in size
# Gonadotropin-releasing hormone receptor (Homo sapiens), sequence (P30968 whole entry, looked up): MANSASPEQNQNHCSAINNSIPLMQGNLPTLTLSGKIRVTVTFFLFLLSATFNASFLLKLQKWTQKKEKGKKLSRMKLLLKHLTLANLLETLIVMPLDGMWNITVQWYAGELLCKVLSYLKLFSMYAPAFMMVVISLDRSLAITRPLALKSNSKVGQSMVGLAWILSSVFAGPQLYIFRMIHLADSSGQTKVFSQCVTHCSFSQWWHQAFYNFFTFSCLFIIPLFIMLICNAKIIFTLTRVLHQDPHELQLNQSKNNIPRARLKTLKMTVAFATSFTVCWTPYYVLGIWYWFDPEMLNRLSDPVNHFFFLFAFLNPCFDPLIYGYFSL
# In short: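 Stable human GnRHR HEK293 line. 18 h plating, then calcium dye for 1 h at 37 C. Agonist-mode compound addition from DMSO stocks; fluorescence monitored 3 min.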
# [4] = target: KiSS-1 receptor (Homo sapiens) (UniProt Q969F8); experiment: Human kisspeptin (KISS1R) small molecule agonists, calcium flux assay in KISS1R-HEK293 cells (AID 1920064; active means well fitted curve in the direction sought with a large enough effect in the repeat runs; an effect the other way counts as inactive or inconclusive)
# KiSS-1 receptor (Homo sapiens), sequence (Q969F8 whole entry, looked up): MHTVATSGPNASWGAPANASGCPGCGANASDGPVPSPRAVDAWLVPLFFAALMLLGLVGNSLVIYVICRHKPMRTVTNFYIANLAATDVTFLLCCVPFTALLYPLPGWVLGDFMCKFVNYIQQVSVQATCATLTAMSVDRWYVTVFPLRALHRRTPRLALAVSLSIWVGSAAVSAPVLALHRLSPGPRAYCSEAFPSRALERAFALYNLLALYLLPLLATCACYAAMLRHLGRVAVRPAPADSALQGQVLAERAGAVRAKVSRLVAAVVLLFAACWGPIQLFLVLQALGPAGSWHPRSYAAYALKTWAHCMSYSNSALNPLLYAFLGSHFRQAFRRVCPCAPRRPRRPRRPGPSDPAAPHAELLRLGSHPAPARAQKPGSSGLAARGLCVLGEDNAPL
# In short: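 After overnight (18 h) culture at 37 C/5% CO2, human KISS1R-HEK293 cells received calcium dye for 1 h, then test compound; emission at 540 nm (excitation 480 nm) was tracked for 3 min.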
# [5] = G protein-coupled receptor (GPCR) small molecule agonists, calcium flux assay: HEK293 wild type cell line counter screen (AID 1920065)
# In short: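 Following 18 h incubation at 37 C/5% CO2, plates got calcium dye for 1 h; compounds, ATP or DMSO were then pinned in and fluorescence followed kinetically (480/540 nm).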
# [6] = p53 small molecule agonists, cell-based qHTS assay with human liver microsomes (AID 1963577);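 further: p53 response element beta-lactamase reporter cells with liver microsomes plus NADPH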
# In short: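 Metabolically competent format: test substances, human liver microsomes and NADPH (both 0.5 mg/mL final) incubated with p53RE-bla cells 16 h at 37 C. Beta-lactamase reporter signal then quantified by fluorescence.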
# [7] = p53 small molecule agonists, cell-based qHTS assay with rat liver microsomes (AID 1963578)
# In short: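 Each plate received p53RE-bla cells, then compound, then rat liver microsomes and NADPH (both 0.5 mg/mL final). Plates were held 16 h at 37 C, and beta-lactamase activity was detected with LiveBLAzer over 2 h.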
# [8] = p53 small molecule agonists, cell-based qHTS assay with human liver microsomes: qHTS cell viability counter screen (AID 1963579); further: nearly all actives have a fitted effect of over 45% in size; further: potency means the concentration at half of the fitted maximal effect
# In short: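 Tox21 library compounds, delivered from DMSO stocks, were tested on p53RE-bla cells together with 0.5 mg/mL human liver microsomes and 0.5 mg/mL NADPH (final) over 16 h at 37 C; CellTiter-Glo luminescence served as the cytotoxicity measure.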
# [9] = p53 small molecule agonists, cell-based qHTS assay with rat liver microsomes: qHTS cell viability counter screen (AID 1963580); further: nearly all actives have a fitted effect of over 45% in size; further: potency means the concentration at half of the fitted maximal effect
# In short: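 Cytotoxicity counter screen: intracellular ATP read by CellTiter-Glo luminescence in the p53 reporter wells. HCT-116 p53RE-bla cells were treated for 16 h at 37 C alongside rat liver microsomes and NADPH, each 0.5 mg/mL final.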
# [10] = p53 small molecule agonists, cell-based qHTS assay: qHTS cell viability counter screen (AID 1963581); further: nearly all actives have a fitted effect of over 45% in size; further: potency means the concentration at half of the fitted maximal effect
# In short: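 qHTS counter screen: 16 h compound exposure at 37 C of p53RE-bla HCT-116 cells (4,000 per well, seeded 5 h prior), cell viability by ATP luminescence.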
# [11] = target: 5-hydroxytryptamine receptor 2A (Homo sapiens) (UniProt P28223); experiment: 5-hydroxytryptamine receptor 2A (HTR2A) small molecule antagonists, cell-based qHTS assay (AID 1963586); further: nearly all actives have a fitted effect of over 45% in size; further: potency means the concentration at half of the fitted maximal effect
# 5-hydroxytryptamine receptor 2A (Homo sapiens), sequence (P28223 whole entry, looked up): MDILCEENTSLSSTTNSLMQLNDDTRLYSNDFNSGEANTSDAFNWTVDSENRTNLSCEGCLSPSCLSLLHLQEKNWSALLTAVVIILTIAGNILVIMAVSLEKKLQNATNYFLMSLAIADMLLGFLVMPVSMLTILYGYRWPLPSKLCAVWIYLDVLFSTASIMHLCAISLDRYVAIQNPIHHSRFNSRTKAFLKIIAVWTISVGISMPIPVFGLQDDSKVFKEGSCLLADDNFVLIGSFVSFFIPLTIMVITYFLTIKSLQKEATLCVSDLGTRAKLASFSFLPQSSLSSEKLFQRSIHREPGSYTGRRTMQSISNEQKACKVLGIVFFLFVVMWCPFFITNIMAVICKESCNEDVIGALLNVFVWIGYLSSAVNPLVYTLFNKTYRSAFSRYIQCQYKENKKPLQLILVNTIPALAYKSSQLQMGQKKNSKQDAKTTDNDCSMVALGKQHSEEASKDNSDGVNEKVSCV
# In short: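 CHO cells stably expressing human HTR2A were plated for 18 h at 37 C, then loaded with calcium dye for 1 h. Compounds were preincubated 5 min at room temperature before DOI (4 nM solution) was added. Kinetic fluorescence was read for 3 min.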
# [12] = target: 5-hydroxytryptamine receptor 2A (Homo sapiens) (UniProt P28223); experiment: 5-hydroxytryptamine receptor 2A (HTR2A) small molecule agonists, cell-based qHTS assay (AID 1963587); further: nearly all actives have a fitted effect of over 30% in size; further: potency means the concentration at half of the fitted maximal effect
# In short: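 Kinetic calcium-flux fluorescence (2 min, 1 sec intervals) after compound addition in agonist mode. HTR2A-CHO cells were cultured 18 h, then dye-loaded 1 h at 37 C.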
# [13] = target: Muscarinic acetylcholine receptor M1 (Homo sapiens) (UniProt P11229); experiment: Cholinergic receptor muscarinic 1 (CHRM1) small molecule agonists, cell-based qHTS assay (AID 1963589); further: nearly all actives have a fitted effect of over 35% in size
# Muscarinic acetylcholine receptor M1 (Homo sapiens), sequence (P11229 whole entry, looked up): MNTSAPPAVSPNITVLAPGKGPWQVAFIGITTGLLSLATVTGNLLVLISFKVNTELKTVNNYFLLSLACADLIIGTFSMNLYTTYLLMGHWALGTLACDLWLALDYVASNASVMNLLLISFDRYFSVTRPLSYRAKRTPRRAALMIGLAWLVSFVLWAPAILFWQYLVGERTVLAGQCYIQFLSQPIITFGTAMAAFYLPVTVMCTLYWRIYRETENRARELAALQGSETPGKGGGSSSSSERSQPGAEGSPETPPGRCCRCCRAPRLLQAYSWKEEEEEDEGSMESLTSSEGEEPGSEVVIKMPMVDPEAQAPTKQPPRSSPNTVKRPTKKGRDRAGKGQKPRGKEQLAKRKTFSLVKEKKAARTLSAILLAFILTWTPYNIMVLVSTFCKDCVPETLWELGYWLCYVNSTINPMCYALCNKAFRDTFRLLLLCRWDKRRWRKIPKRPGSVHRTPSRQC
# In short: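 Kinetic fluorescence (1 s intervals) of calcium-sensitive dye in human M1 CHO cells after compound addition; cells pre-incubated 18 h at 37 C/5% CO2 and dye-loaded 1 h.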
# [14] = cAMP Responsive Elements (CRE) small molecule agonists, cell-based qHTS assay (AID 1963590)
# In short: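 Test agents in DMSO were incubated 3 h at 37 C/5% CO2 with CRE-bla HEK 293T cells seeded 18 h earlier; LiveBLAzer B/G FRET substrate was added and read after 2 h at room temperature.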
# [15] = cAMP Responsive Elements (CRE) small molecule antagonists, cell-based qHTS assay (AID 1963591; active means well fitted inhibition curve with a large enough effect in the signal ratio in the repeat runs, not every such curve was filed as active; the % refers to the signal ratio)
# In short: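 Reporter line CRE-bla HEK 293T in dialyzed-FBS DMEM; cells preincubated 18 h, treated 3 h with compound plus NKH477 (0.25 uM final); LiveBLAzer FRET, 2 h RT.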
# [16] = target: Beta-2 adrenergic receptor (Homo sapiens) (UniProt P07550); experiment: Adrenergic beta2 receptor (ADRB2) small molecule antagonists, cell-based qHTS assay (AID 1963592); further: series mostly up to about 92 µM; nearly all actives have a fitted effect of over 50% in size
# Beta-2 adrenergic receptor (Homo sapiens), sequence (P07550 whole entry, looked up): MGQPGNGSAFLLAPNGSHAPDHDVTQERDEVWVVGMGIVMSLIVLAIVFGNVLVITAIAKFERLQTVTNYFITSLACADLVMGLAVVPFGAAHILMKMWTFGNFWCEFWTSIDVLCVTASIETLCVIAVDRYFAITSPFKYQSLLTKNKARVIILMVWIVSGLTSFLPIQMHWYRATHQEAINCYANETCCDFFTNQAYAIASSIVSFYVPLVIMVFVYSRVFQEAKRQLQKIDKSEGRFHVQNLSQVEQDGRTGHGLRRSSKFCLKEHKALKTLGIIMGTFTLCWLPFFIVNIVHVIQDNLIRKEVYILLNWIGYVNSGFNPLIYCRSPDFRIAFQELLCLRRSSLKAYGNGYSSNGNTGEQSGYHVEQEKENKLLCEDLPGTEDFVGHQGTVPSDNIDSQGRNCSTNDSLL
# In short: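 Assay format: CHO-ADRB2 cells, 18-20hr seeding at 37C/5% CO2, then compound plus 1nM isoproterenol agonist mix for 0.5hr RT. Homogeneous time-resolved fluorescence cAMP detection after 1hr, expressed as 665/615 nm ratio.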
# [17] = target: Beta-2 adrenergic receptor (Homo sapiens) (UniProt P07550); experiment: Adrenergic beta2 receptor (ADRB2) small molecule agonists, cell-based qHTS assay (AID 1963593);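 further: CHO cells stably overexpressing human ADRB2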
# In short: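 CHO cells stably over-expressing ADRB2 were plated overnight at 37C, then dosed with compounds plus a stimulation mix containing 100uM IBMX and 25uM Ro-20-1724 for 0.5hr at room temperature. cAMP was measured by HTRF competition, 1hr.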
# [18] = target: D(2) dopamine receptor (Homo sapiens) (UniProt P14416); experiment: Dopamine D2 receptor (DRD2) small molecule agonists, cell-based qHTS assay (AID 1963594); further: nearly all actives have a fitted effect of over 35% in size
# D(2) dopamine receptor (Homo sapiens), sequence (P14416 whole entry, looked up): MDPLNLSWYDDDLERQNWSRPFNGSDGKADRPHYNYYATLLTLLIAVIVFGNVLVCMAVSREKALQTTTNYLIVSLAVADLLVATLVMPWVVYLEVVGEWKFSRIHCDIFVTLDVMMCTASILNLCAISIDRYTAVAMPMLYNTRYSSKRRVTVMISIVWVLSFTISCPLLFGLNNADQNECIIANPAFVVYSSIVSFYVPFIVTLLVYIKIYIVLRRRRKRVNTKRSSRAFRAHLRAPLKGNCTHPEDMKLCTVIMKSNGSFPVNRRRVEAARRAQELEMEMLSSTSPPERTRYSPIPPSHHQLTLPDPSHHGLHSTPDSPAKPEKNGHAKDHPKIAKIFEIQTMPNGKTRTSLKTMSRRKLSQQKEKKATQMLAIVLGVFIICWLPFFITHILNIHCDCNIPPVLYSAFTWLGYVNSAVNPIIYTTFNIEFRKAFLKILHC
# In short: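 cAMP accumulation in DRD2-HEK293 cells measured by HTRF after 1 h detection; compounds added 10 min before NKH477 (200nM […]) forskolin-analogue stimulation, 30 min at room temperature, with Ro20-1724 present at 0.1 mM final.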
# [19] = target: D(2) dopamine receptor (Homo sapiens) (UniProt P14416); experiment: Dopamine D2 receptor (DRD2) small molecule antagonists, cell-based qHTS assay (AID 1963595; active means well fitted inhibition curve with a large enough effect in the signal ratio in the repeat runs, with a control signal flat; the % refers to the signal ratio; further: potency means the concentration at half of the fitted maximal effect)
# In short: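 HTRF cAMP read-out at 665 and 620 nm emission (340 nm excitation). Antagonist mode: compounds were tested against 12 nM quinpirole in DRD2-HEK293 cells, with 200 nM NKH477 raising cAMP and 0.1 mM Ro20-1724 blocking its breakdown.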
# [20] = p53 small molecule agonists, cell-based qHTS assay (AID 1963582; active means well fitted activation curve with a large enough effect in the signal ratio in the repeat runs, not every such curve was filed as active; the % refers to the signal ratio)
# In short: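 Measured: fluorescence from cleaved LiveBLAzer substrate. System: p53RE-bla cells, 16 h compound treatment at 37 C, 2 h substrate step at room temperature.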
Compound,Potency [1],Potency [2],Potency [3],Potency [4],Potency [5],Potency [6],Potency [7],Potency [8],Potency [9],Potency [10],Potency [11],Potency [12],Potency [13],Potency [14],Potency [15],Potency [16],Potency [17],Potency [18],Potency [19],Potency [20]
c1cc(-c2ccncc2)ccn1,inactive,inactive,inactive,inactive,inactive,inactive,inactive,inactive,inactive,inactive,inactive,inactive,inactive,inactive,inactive,inactive,inactive,inactive,inactive,–
Cc1ccc2ncccc2c1,inactive,inactive,inactive,inactive,inactive,inactive,inactive,inactive,inactive,inactive,inactive,inactive,inactive,inactive,inactive,inactive,inactive,inactive,inactive,–
CC(C)OB(OC(C)C)OC(C)C,inactive,inactive,inactive,inactive,inactive,inactive,inactive,inactive,inactive,inactive,inactive,inactive,inactive,–,inactive,inactive,inactive,inactive,inactive,–
C#C[C@]1(O)CC[C@H]2[C@@H]3CCC4=CC(=O)CC[C@@H]4[C@H]3CC[C@@]21CC,inactive,inactive,inactive,inactive,inactive,inactive,inactive,inactive,inactive,inactive,–,–,–,inactive,–,inactive,inactive,inactive,inactive,inactive
CC(=O)Nc1ccc(C(=O)CCl)cc1,inactive and 27.3 µM (active),54.8 µM (active) and 9.69 µM (active),inactive,inactive,inactive,inactive,inactive,inactive,inactive,inactive,inactive,inactive,inactive,–,inactive,inactive,–,inactive,–,–
CCCCCCCCCCCCCCCC[N+](C)(C)Cc1ccccc1,28.2 µM (active) and 24.8 µM (active) and 26.6 µM (active),inactive,inactive,inactive,inactive,inactive,inactive,53 µM (active) and 33 µM (active) and inactive,41.5 µM (active) and inactive,37 µM (active),inactive and 11.6 µM (active),49.8 µM (active),inactive,–,–,inactive,inactive,inactive,55.5 µM (active),–
CCC(=O)O,inactive,inactive,inactive,inactive,inactive,inactive,inactive,inactive,inactive,–,inactive,inactive,inactive,inactive,inactive,inactive,inactive,inactive,inactive,inactive
CC(=O)OC/C=C(C)/C=C/C=C(C)/C=C/C1=C(C)CCCC1(C)C,inactive,66.9 µM (active) and 54.5 µM (active) and 29.8 µM (active),inactive,inactive,inactive,inactive,inactive,inactive,inactive,inactive,inactive,inactive,–,inactive,inactive,inactive,–,inactive,inactive,–
CC#C[C@]1(O)CC[C@H]2[C@@H]3CCC4=CC(=O)CCC4=C3[C@@H](c3ccc(N(C)C)cc3)C[C@@]21C,inactive,inactive,inactive,inactive,inactive,inactive,inactive,inactive,inactive,inactive,–,–,–,–,–,inactive,–,inactive,inactive,–
OC(Cn1cncn1)(Cn1cncn1)c1ccc(F)cc1F,inactive,inactive,inactive,inactive,inactive,inactive,inactive,inactive,inactive,inactive,–,–,–,inactive,inactive,inactive,inactive,inactive,inactive,–
CCCCOCCOC(=O)c1ccccc1C(=O)OCCOCCCC,47.5 µM (active) and inactive,23.8 µM (active) and 68.6 µM (active),inactive,inactive,inactive,inactive,inactive,inactive,inactive,inactive,inactive,inactive,inactive,inactive,inactive,inactive,–,inactive,inactive,–
Cc1ncc([N+](=O)[O-])n1CCO,inactive,inactive,inactive,inactive,inactive,inactive,inactive,inactive,inactive,inactive,–,–,–,inactive,inactive,inactive,inactive,inactive,inactive,–
CCCCC/C=C\C/C=C\CCCCCCCC(=O)O,inactive,60.1 µM (active) and 68.6 µM (active),inactive,inactive,inactive,inactive,inactive,inactive,inactive,inactive,inactive,inactive,inactive,–,–,inactive,inactive,inactive,inactive,–
